Most compounds without a hit are left out; they make up all but 12% or so of the library.
Sm TGR inh – blocks Schistosoma mansoni thioredoxin glutathione reductase | Q962Y6 | 360,000 tested, 3% active | purified TGR, DTNB reduction, TNB absorbance 405 nm | Potency, µM (titrated, usually from 114 µM), hits mostly inhibitors; active means well fitted inhibition curve with a large enough effect; inconclusive means small, poorly fitted or top-dose-only effect; inactive means no such curve, though single readings can be large or run the other way; further: nearly all actives have a fitted effect of over 60% in size
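First, TGR (20 nM dispensed) and NADPH were mixed with compound. Second, a 15 min room-temperature incubation followed. Third, further NADPH and then DTNB were added to start the reaction. Finally, TNB absorbance was monitored kinetically.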
Cycloheximide cs – counter-screen hit for Shiga toxin inhibitors, cycloheximide. AID 2314. 300,000 tested, 12% active. max response, %. cell reporter, cycloheximide protein synthesis inhibition counterscreen; in the data active means max response mostly above about 13%, no sharp cut-off; inactive means mostly below about 14%; further: read at 38.3 µM for the half of the compounds with a filed dose
Shiga inhibitor – inhibitors of Shiga toxin in Vero cells; Vero cells, Shiga toxin protein synthesis inhibition reporter; inhibition, % at 38.7 µM; 290,000 tested, 9.2% active; in the data active means inhibition mostly above about 28%, no sharp cut-off; inactive means mostly below about 43%
FMDV antiviral – foot and mouth disease virus antiviral activity; FMDV antiviral cell-based qHTS; Potency, µM (highest dose often 57.9 µM), actives largely listed as inhibitors; 410,000 tested, 1.2% active; calls by dose curve; tested in HEK293T cells; further: read-out not given here; nearly all actives have a fitted effect of over 45% in size
Hits are given with their value; n = inactive; u = inconclusive; x = no result given; + = active, no number.

SMILES	Sm TGR inh	Cycloheximide cs	Shiga inhibitor	FMDV antiviral
CCOc1ccc2nc(N3CCCC(C(=O)NCCCN4CCOCC4)C3)sc2c1 (stereo not given)	n	28	58	n
COc1ccc(NC(=O)c2ccc3snnc3c2)cc1	n	46.5	63.8	n
CCCCOc1ccc(CNC(=O)CN2CCSc3ccccc32)cc1	n	x	x	n
CN1CCN(c2ccc(C(=O)c3ccc(F)cc3)cc2)CC1	n	n	110.6	n
CCc1c(-c2ccccc2)nc2ccccc2c1C(=O)NCCc1ccccc1	n	x	x	n
Cn1c(SCc2cccc([N+](=O)[O-])c2)nc2c(c1=O)SCC2	n	n	n	28µM
COc1ccccc1NC(=O)C1=C(C)Nc2c(C(=O)Nc3ccc(C)cc3)cnn2C1c1cccc(OC)c1OC (stereo not given)	n	x	x	n
CC(=O)Nc1ccc(S(=O)(=O)N2CCN=C2SCc2ccc(C)cc2)cc1	n	49.5	88.2	n
O=C(c1ccc2c(c1)OCO2)N(Cc1cc2ccc(F)cc2nc1N1CCC(O)CC1)CC1CCCO1 (stereo not given)	x	x	x	n
Fc1ccc(Nc2nc3ccccc3s2)cc1	n	39.6	119.7	n
COc1cccc(C(=O)/C=C/Nc2ccc(S(=O)(=O)Nc3ccc(C(C)=O)cc3)cc2)c1	u	50.9	91.1	n
CCc1ccccc1NC(=O)c1ccc2c(c1)N(Cc1cccc(Cl)c1)C(=O)c1ccccc1S2(=O)=O	n	x	x	n
O=C(/C=C/c1cccc([N+](=O)[O-])c1)c1ccc2c(c1)OCCO2	n	n	n	n
COc1cc(OC)cc(-c2nnc(NC(=O)CCS(=O)(=O)c3ccccc3)o2)c1	32µM	x	x	n
Cc1occc1C(=O)N/N=C/C1=C(N2CCOCC2)C(=C\c2ccc(Cl)cc2)/CC1	n	24.4	n	n
CCOc1cc(/C=C/C(=O)c2ccc3c(c2)OCCO3)ccc1OCC(=O)N(C)C	n	n	n	14µM
COc1ccc2nc(Nc3ccccc3)sc2c1	n	30.2	60.0	n
O=C(O)/C=C/c1coc2ccc(F)cc2c1=O	n	23	+	n
Cc1cc(C(=O)CSc2nnc(N)s2)c(C)n1Cc1ccco1	n	39	57	n
COc1ccc(C2CC(c3ccccc3)=NN2C(=O)CN2N=NC3C(=O)N(c4cccc(F)c4)C(=O)C32)cc1 (stereo not given)	n	11	n	n
Cc1c(N2C(=O)/C(=C\C3CC=CCC3)SC2=S)c(=O)n(-c2ccccc2)n1C (stereo not given)	28.2µM	n	n	25.1µM
O=C(N/N=C/C1CC=CCC1)c1ccc(O)cc1O (stereo not given)	n	71	n	n
Cc1cc(N2C(=O)C(O)=C(C(=O)c3ccc(C)o3)C2c2cccs2)no1 (stereo not given)	u	n	n	n
CN(C)c1ccc(NC(=O)CN2CCN(CC(=O)Nc3ccc(Br)cc3)CC2)cc1	n	x	x	n
CCOC(=O)c1c(NC(=O)COc2ccc(OC)cc2)sc(C(=O)N(CC)CC)c1C	n	x	x	u
SMILES	Sm TGR inh	Cycloheximide cs	Shiga inhibitor	FMDV antiviral
Cc1nc(COc2ccccc2Cl)sc1-c1ccnc(N)n1	n	19.3	49.0	n
Cn1c(SCCSc2nnc(-c3ccccc3)n2C)nnc1-c1ccccc1	n	n	n	x
Cc1csc(NC(=O)C2CSC3(C)CCC(=O)N23)n1 (stereo not given)	n	n	n	n
CCC1CN(CCNC(=O)c2ccc3c(c2)OCCO3)Cc2cc(OC)ccc2O1 (stereo not given)	x	x	x	n
O=C(Cc1noc2ccccc12)Nc1ccc2ccccc2c1	n	31.5	69.3	n
CCc1cccc(N2C(=O)N(Cc3c(F)cccc3Cl)c3ccccc3S2(=O)=O)c1	n	x	x	n
CCN(CC)CCCNC(=O)c1ccc(Cn2c(SCc3ccccc3)nc3cccnc32)cc1	n	x	x	n
O=C(Nc1nc(-c2ccc(Cl)cc2)cs1)C1CCCO1 (stereo not given)	n	36	91	n
COc1ccc2c(c1)OC(C)CN(CCNC(=O)C1CCOC1)C2 (stereo not given)	x	x	x	n
O=c1c2c3c(sc2nc2n1CCCC2)CCCCC3	n	44	n	n
CC(=O)c1ccc(N2CCN(C(=O)C3CCC3)CC2)cc1	n	14	n	n
CC(C)c1ccc(NC(=O)c2cc(S(=O)(=O)N3CCCCC3)cn2C)cc1	n	x	x	n
COCc1ccc(C(=O)N(C)CC2CCCN(CCc3ccc(OC)cc3)C2)o1 (stereo not given)	n	34	77	n
Cc1cc(C)nc(SCC(=O)c2cc3ccccc3oc2=O)n1	n	n	n	n
COCCn1nnnc1C(c1ccccc1OC)N1CCN(C(=O)c2ccco2)CC1 (stereo not given)	n	n	n	n
O=C(N/N=C/c1ccc(N2CCOCC2)o1)c1cccc([N+](=O)[O-])c1	11.2µM	n	n	n
CCN(CCCNC(=O)c1ccc(Sc2ccc(Cl)cc2)c(NC(C)=O)c1)c1ccccc1	n	x	x	n
CCN(c1ccccc1)S(=O)(=O)c1ccc(Cl)c(NC(=O)COC(=O)c2ccc(O)cc2)c1	n	n	n	u
COc1ccc(Cc2nc(-c3cccs3)no2)cc1	n	33	70	n
COc1cc(/C=C\C(=O)Nc2cc(=O)n(C)c(=O)n2C)cc(OC)c1OC	n	n	n	n
Fc1c(F)c(F)c(N/N=C/c2c[nH]c3ccccc23)c(F)c1F	n	15.7	n	n
Oc1ccc(Br)cc1-c1cc(-c2ccc(Cl)cc2)n[nH]1	n	22	93	n
Cc1ccnc(NC(=O)c2ccccc2NC(=O)c2ccccc2)c1	n	n	n	n
Cc1cn(C)c(CC(=O)N2CCN(c3cccc(C(F)(F)F)c3)CC2)c1C(=O)O	n	x	x	n
CC(C)c1ccc(Cc2cnc(NC(=O)c3ccc4c(c3)CC(c3ccccc3)OC4=O)s2)cc1 (stereo not given)	n	x	x	u
SMILES	Sm TGR inh	Cycloheximide cs	Shiga inhibitor	FMDV antiviral
CCN(CC)C(=O)CS(=O)(=O)CC(=O)Nc1cc(OCCOC)c(Cl)cc1Cl	35.5µM	n	n	n
COc1cccc(C(=O)N(C)C(C)c2nc3ccccc3s2)c1 (stereo not given)	n	n	n	n
O=C(NC1CCCc2ccccc21)c1cc(Cl)ccn1 (stereo not given)	u	n	n	n
N/C(Cc1cccc2ccccc12)=N\OC(=O)c1ccccc1F	n	23	n	n
COc1ccccc1N1CCN(C(=O)CCn2cnc3onc(-c4ccc(F)cc4)c3c2=O)CC1	n	x	x	n
O=c1c2c3c(sc2nc2n1CCCC2)CCC3	n	n	n	x
CC(C(=O)Nc1ccc(OCc2ccccc2)cc1)N1CCCC1 (stereo not given)	n	28.1	32.8	n
Cc1nn(Cc2ccccc2)c(Cl)c1/C=N/NC(=O)c1cccnc1	n	n	n	n
CC(=O)c1c(N2CCN(c3ccccc3)CC2)nc(=S)n(-c2ccccc2)c1C	n	n	n	n
N/C(=N\OCC(=O)Nc1ccccc1)c1nonc1N	n	n	n	n
O=C(Cc1ccc(F)cc1)N1CCC(c2nc3c(nnn3Cc3ccc(Cl)cc3)c(=O)[nH]2)CC1	n	x	x	n
Cc1ccc(Nc2n[nH]c(C)c2[N+](=O)[O-])cc1	n	29	43	n
COc1ccc(CNC(=S)Nc2ccccc2Cl)cc1	40µM	n	n	n
COc1cccc(C2=NS(=O)(=O)N(C)C(C(=O)Nc3ccccc3SC)=C2)c1	n	x	x	n
COc1ccc(OC)c(N/C=C2/CCCCC2=O)c1	n	n	n	n
c1ccc(-c2cc(-c3nn4c(-c5ccco5)nnc4s3)c3ccccc3n2)cc1	20µM	n	n	n
Cc1ccc(CNC(=O)NCc2noc3ccc(C)cc23)cc1	n	x	x	n
CCOc1ccc(C(=O)Nc2cccc(C)n2)cc1	n	24.5	n	n
CCC1CN(CCNC(=O)c2ccc(C#CC(C)(C)O)cc2)Cc2cc(OC)ccc2O1 (stereo not given)	x	x	x	n
CC(C)(C)c1ccc(C(=O)NCC(c2cccnc2)N2CCc3ccccc3C2)cc1 (stereo not given)	n	x	x	u
COc1cccc(C(=O)/C=C/Nc2ccc(S(=O)(=O)Nc3ncccn3)cc2)c1	n	42.8	103.0	n
O=C(NCc1ccccc1)C1COc2ccccc2O1 (stereo not given)	n	19.5	59.2	n
Oc1c(C(c2ccccc2)N2CCC3(CC2)OCCO3)sc2nc(-c3ccco3)nn12 (stereo not given)	n	x	x	n
COC(=O)c1ccccc1NC(=O)CCS(=O)(=O)c1ccc(Br)cc1	10µM	n	n	n

Bioassay records deposited in PubChem BioAssay by National Center for Advancing Translational Sciences (NCATS).
